PubChem BioAssay AID588335 (The Scripps Research Institute Molecular Screening Center, 2011)
In all, about 360,000 compounds went through this assay and about 4,500 (1.2%) were called active. For the sample, actives were picked, then their nearest neighbours and some compounds at random. Unmarked numbers belong to inactive results. Cut-off read from the data, not from the text of the source: active = inhibition above about 30%; inactive = the rest.

Experiment: GDH-TPI coupling enzyme inhibitors, primary screen, artefact control for M. tuberculosis FBA inhibitor project, biochemical, absorbance, full deck (AID 588335);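 note: 0% = DMSO wells and 100% = wells lacking the enzyme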
Conditions: GDH-TPI coupled enzyme counterscreen, NADH absorbance; at 4.8 µM; active compounds read high

Row | SMILES | inhibition
1 | Cc1ccccc1CCNC(=O)C1CCC(=O)N(Cc2ccc(Cl)cc2)C1 (centres undefined) | -2.1%
2 | O=C1c2ccccc2-c2ccccc2NC1O (centres undefined) | -4.42%
3 | Cc1cc(=O)oc2c3c(cc(OCC(=O)N[C@H](C(=O)O)c4ccccc4)c12)OC(C)(C)CC3 | 31.4% (active)
4 | Cc1ccc(C)c(N2CCN(C(=O)CCc3nc(-c4cccc(C(F)(F)F)c4)no3)CC2)c1 | 0%
5 | COCCN(CCOC)S(=O)(=O)c1ccc(C(=O)Nc2nc3c(s2)CCc2ccccc2-3)cc1 | 9.74%
6 | CCc1nnc(NC(=O)CCC(=O)N2CCN(c3cc(C)ccc3C)CC2)s1 | -2.21%
7 | O=C(O)c1ccc(N/N=C/c2ccc3ncccc3c2)cc1 | 34% (active)
8 | O=c1cccc(-c2ccc(Br)cc2)o1 | 17.6%
9 | O=C(CSc1nnc(-c2cccnc2)n1Cc1ccco1)c1ccc(Cl)c(Cl)c1 | -5.03%
10 | COc1ccc(/C=N/Nc2ncnc3sc4c(c23)CCCC4)cc1O | 34.2% (active)
11 | COC(=O)C(C(=O)Nc1cccc(C)n1)C1CCCCCC1 (centres undefined) | 14.9%
12 | O=C(COC(=O)/C=C/c1ccc2c(c1)OCO2)NC1CCS(=O)(=O)C1 (centres undefined) | 23.7%
13 | Cn1c(SCC(=O)Nc2ccc(N3CCOCC3)cc2)nnc1C(F)(F)F | 2.16%
14 | O=C(NCCN1C(=O)S/C(=C\c2cccnc2)C1=O)c1cccc(OC(F)F)c1 | 8.86%
15 | NC(N)=NCCCc1cn(CC(=O)N2CCNCC2)nn1 | 1.79%
16 | C=CCSC(CC)(CC)C(N)=O | 3.59%
17 | COc1ccc(CCNC(=O)COC(=O)c2ccc[nH]c2=O)cc1 | 7.19%
18 | CCCCC(=O)N(C)c1c(CC)nc2c(OCc3ccc(S(C)(=O)=O)cc3)cccn12 | 8.04%
19 | CCC(C)(C)NC(=O)C(c1ccc(O)cc1)N(Cc1ccco1)C(=O)CCC(=O)Nc1ccccn1 (centres undefined) | 0%
20 | O=C(N/N=C/C=C/c1ccccc1)C1CC1(c1ccccc1)c1ccccc1 (centres undefined) | 21.3%

Row | SMILES | inhibition
21 | Cc1nc2ccccc2c(C)c1C(=O)c1ccc(F)cc1 | -2.59%
22 | CC1=NNC(=O)C1CCC(=O)N/N=C\c1cccc(Cl)c1 (centres undefined) | -3.82%
23 | COc1cccc(C(=O)Nc2nnc(S(=O)(=O)N3CCOCC3)s2)c1 | 23.5%
24 | C/C(=C\C(=O)c1cccnc1)Nc1ccc(C)c(C)c1 | 31.1% (active)
25 | NS(=O)(=O)c1ccc(NC(=O)COC(=O)CCc2c[nH]c3ccccc23)cc1 | 4.09%
26 | CC(Oc1ccc2c(-c3ccccc3)cc(=O)oc2c1)C(=O)NC(Cc1c[nH]c2ccccc12)C(=O)O (centres undefined) | 15.9%
27 | COc1ccc(NC2=CC(=S)NC(C)(C)C2)cc1 | 31.3% (active)
28 | S=C(NCC1CCCO1)N1CCN(c2ccc(Cl)c(Cl)c2)CC1 (centres undefined) | -2.84%
29 | CC(C)NC(=O)C(c1ccc(F)cc1)N(C(=O)CCC(=O)Nc1ccccn1)c1ccccc1F (centres undefined) | 3.77%
30 | CNC(=S)N/N=C/c1cn(Cc2ccc(C)cc2)c2ccccc12 | 37% (active)
31 | CC1(c2ccc(Cl)cc2Cl)NC(=O)N(CC(=O)Nc2cccnc2Cl)C1=O (centres undefined) | 0%
32 | CCC1=C(OC(=O)N(CC)CC)N2C(=O)OC(=NCC3CC3)[C@]2(C)[C@H]2C1=CC[C@H]1C(=O)N(CC(=O)OC)C(=O)[C@H]12 | 9.36%
33 | Cc1c(Cl)c([N+](=O)[O-])nn1Cc1ccc(C(=O)N/N=C\c2cc(Cl)ccc2O)o1 | 4.27%
34 | O=C(Cn1cc(/C=N/NC(=O)c2cccc(C(F)(F)F)c2)c2ccccc21)Nc1ccc(F)cc1 | 9.15%
35 | CCOc1cc(/C=C2\SC(N3CCCCC3)=NC2=O)ccc1O | 24.1%
36 | COc1ccc(NC(=O)CCCOc2ccc(C(C)=O)cc2)cc1S(=O)(=O)N1CCCCC1 | 7.56%
37 | Cc1cc(=O)oc2c3c(cc(OCC(=O)NCC(O)c4ccccc4)c12)OC(C)(C)CC3 (centres undefined) | 15.3%
38 | Nc1c(-c2ccc(F)cc2)cnn1C1CCS(=O)(=O)C1 (centres undefined) | 3.77%
39 | O=C(O)CC(c1ccccc1F)N1Cc2ccccc2C1=O (centres undefined) | -3.95%
40 | C[C@H](NC(=O)C1CCN(S(=O)(=O)c2ccccc2)CC1)C(=O)NCc1ccccc1 | -5.08%

Row | SMILES | inhibition
41 | C/C(=N\NC(=O)c1ccc(NS(=O)(=O)c2cccs2)cc1)c1ccc2ccccc2c1 | 32.1% (active)
42 | COc1ccc2nc(NC(=O)c3ccc(Br)s3)sc2c1 | 32.7% (active)
43 | Cc1c(N=Nc2ccc(N(C)C)cc2)c(=O)n(-c2ccccc2)n1C | 7.74%
44 | COc1cc(/C=N/NC(=O)c2cccnc2)ccc1OC(=O)c1cccc(Br)c1 | 7.96%
45 | CC1(C)CC(=O)C2=C(C1)Nc1cc(C(=O)c3ccccc3)ccc1NC2c1ccccn1 (centres undefined) | 32.1% (active)
46 | O=C1NC(c2ccccc2)Cc2ccncc21 (centres undefined) | 13.4%
47 | COc1cccc(N2CCN(C3CC(=O)N(c4ccc(Cl)cc4)C3=O)CC2)c1 (centres undefined) | -9.65%
48 | Cc1cccc2nc(CNc3ccc(F)cc3)cn12 | 10.8%
49 | CSc1nc2ccccc2cc1/C=C(\C#N)c1ccc(Cl)cc1Cl | 12.3%
50 | Cn1cnnc1Sc1ccc(S(C)(=O)=O)cc1[N+](=O)[O-] | 13%
51 | Cc1ccc(S(=O)(=O)N2CCOCC2)cc1C(=O)OC1CCCCC1=O (centres undefined) | -12.1%
52 | COc1ccc(C(=O)NCC2CCCCC2)cc1S(=O)(=O)N1CCCC1 | 1.39%
53 | CCOC(=O)C(C)n1cnc2c(nnn2-c2cccc(OC)c2)c1=O (centres undefined) | -6.44%
54 | O=C(CN1C(=O)S/C(=C\c2ccccc2Cl)C1=O)NC1C=CS(=O)(=O)C1 (centres undefined) | 35.4% (active)
55 | COc1ccc(N)cc1NC(=O)CN1CCOCC1 | -1.77%
56 | Cc1nonc1C(=O)N/N=C/c1ccc(O)cc1 | 29.1%
57 | C/C(=N\NC(=S)Nc1ccc(C)cc1)c1cc2ccccc2o1 | 77.5% (active)
58 | COc1cc(/C=N/Nc2nn3cnnc3c3ccccc23)cc(OC)c1OC | 43.1% (active)
59 | CN(CC(=O)Nc1ccccc1F)CC(=O)Nc1ccccc1Br | -8.02%
